Our source for the TR-FRET ratio values is PubChem BioAssay AID1049 (The Scripps Research Institute Molecular Screening Center, 2008).

Each structure is given as a SMILES string. The campaign covered roughly 200,000 compounds. About 780 (0.39%) were called active. Rule as the data show it: active = TR-FRET ratio above about 2000; inactive = the rest. The sample as a whole holds a higher share of actives than the screen did.

This test can be described thus: detection-format interference in TR-FRET ratio – biochemical, artefact control for PPARgamma SRC-2 agonist project, primary screen (AID 1049). Particulars: TR-FRET artefact counter-screen; at 8 µM; active compounds read high. (In TR-FRET formats the signal depends on donor and acceptor labels being close together.)
Regarding `N#Cc1ccc(-c2ccc(F)cc2)nc1Sc1ccccc1`, the TR-FRET ratio is 1500 (inactive).
As for `CCC1CO/C(=C(\C(=C(Cl)Cl)N2CCOCC2)[N+](=O)[O-])N1` (configuration not stated), the TR-FRET ratio was 1690 (inactive).
In the case of `Cc1ccccc1N1CCN(CCCOc2ccc3c(C)cc(=O)oc3c2)CC1`, the TR-FRET ratio is 1510 (inactive).
As for `CC(=O)c1cccc(CN2CCC(CO)(Cc3ccccc3)CC2)c1`, the TR-FRET ratio was 1590 (inactive).
Next, `COc1cc(NC(=O)COC(=O)CSc2ccc3ccccc3c2)c(C)cc1[N+](=O)[O-]`: 1450 (inactive); `C/C=N/NC(=O)CCCC(=O)N/N=C/C`: 1590 (inactive).
With `Cc1ccc(-c2nc(-c3cccnc3)sc2CC(=O)Nc2ccc(C)c(Cl)c2)cc1`, the TR-FRET ratio is 2240 (active).
The same measure for `CCOC(=O)N1CCC(NC(=O)COc2cc(=O)n(C)c3ccccc23)CC1`: 1480 (inactive); for `CCOC(=O)c1sc(NC(=O)COc2ncnc3ccccc23)c(C(=O)OCC)c1C`: 1580 (inactive); for `CC(C(=O)N1CCOCC1)N1c2cccc3cccc(c23)S1(=O)=O` (configuration not stated): 2090 (active).
The same measure for `CCc1ccc(CN(C)Cc2nc(Cc3ccccc3)no2)nc1`: 1650 (inactive); for `CC(C)OCCCNC(=S)N1CCC(C(=O)c2ccc3c(c2)OCCO3)CC1`: 1610 (inactive); for `COC(=O)CN1C(=O)N/C(=C/c2ccc(OC)c(C)c2OC)C1=O`: 1240 (inactive).
As to `COc1cc(SC#N)ccc1N=Cc1c(C)[nH]n(-c2ccc(C)cc2)c1=O`, the TR-FRET ratio is 1980 (active).
On to `CCN(CCn1cccn1)Cc1nc(-c2ccc(C(=O)OC)cc2)no1`, for which the TR-FRET ratio is 1990 (active).
Next, `COc1cccc(NC(=S)N(Cc2ccc(C)cc2)Cc2ccccn2)c1`: 1700 (inactive); `COc1cccc(NC(=O)c2ccc3c(SCC(=O)O)c4c(nc3c2)CCCC4)c1`: 1460 (inactive).
The same measure for `O=C1NC(c2cccc(Cl)c2)Nc2ccccc21` (configuration not stated): 1540 (inactive); for `O=C(N1CCCCC1)N1CCN(C(=O)N2CCCCC2)CC1`: 1520 (inactive); for `COc1cc(OC)cc(-c2nnc(SCC(=O)Nc3ccc(C(=O)O)cc3)s2)c1`: 2010 (active).
As to `O=C(CSc1nc2c(cnn2-c2ccc(F)cc2)c(=O)[nH]1)N1CCCCCC1`, the TR-FRET ratio was 1460 (inactive).
With `Cc1ccccc1-c1n[nH]c(=S)n1/N=C/c1ccc(-c2ccccc2Br)o1`, the TR-FRET ratio was 2460 (active).
As to `Cc1ccc(-c2csc(SCC(=O)Nc3cc(C)on3)n2)cc1`, the TR-FRET ratio is 1440 (inactive).
On to `CC(=O)Nc1ccc(S(=O)(=O)Oc2ccc(/C=N/N=C3/NC(=O)C(CC(=O)O)S3)cc2)cc1` (configuration not stated), for which the TR-FRET ratio is 1610 (inactive).
In the case of `CCOC(=O)C1CCN(C(=O)CSc2cc(=O)n(C)c3ccccc23)CC1`, the TR-FRET ratio is 2840 (active).
As for `Cc1cc([N+](=O)[O-])nn1CCCC(=O)Nc1cccnc1Cl`, the TR-FRET ratio was 1580 (inactive).
For `Cc1cccc(-c2ncc(CN3CCC(CO)(CCCc4ccccc4)CC3)cn2)c1`, the TR-FRET ratio was 1690 (inactive).
With `COc1ccc(C2C(C#N)=C(N)N(c3ncn[nH]3)C3=C2C(=O)CCC3)cc1` (configuration not stated), the TR-FRET ratio was 1620 (inactive).
On to `CCC1CCCCN1C(=S)Nc1ccc(C(C)=O)cc1` (configuration not stated), for which the TR-FRET ratio was 1340 (inactive).
The same measure for `Cc1ccc(-c2nc(C)sc2CC(=O)O)cc1`: 1600 (inactive); for `NC(=O)CSc1oc(-c2cccs2)nc1S(=O)(=O)c1ccccc1`: 2010 (active).
Turning to `CN(C)c1ccnc(Oc2ccc(F)cc2)c1C#N`, the TR-FRET ratio was 1800 (inactive).
Next, `CCOC(=O)N/N=C/c1cccnc1`: 1680 (inactive).
For the compound `COC(=O)C(C)NC(=O)COc1ccc2ccccc2c1` (configuration not stated), the TR-FRET ratio was 1440 (inactive).
As to `COc1cc(C2C(C(=O)c3ccc(C)o3)=C(O)C(=O)N2CCc2ccccc2)ccc1O` (configuration not stated), the TR-FRET ratio was 1530 (inactive).
The same measure for `COc1cccc(CN2CCNC(=O)C2CC(=O)N(C)CCc2ccccn2)c1` (configuration not stated): 1620 (inactive); for `CCn1cc(C(=O)Nc2cc(C)ccc2C)c(=O)c2ccc(C)nc21`: 1650 (inactive).
Consider `Cn1c(=O)cc(SCC(=O)N2CCCC2)c2cc(Cl)ccc21`, for which the TR-FRET ratio was 2940 (active).
On to `CC(C)(C)NC(=O)C(=O)NN=C1CCCCCCC1`, for which the TR-FRET ratio was 1240 (inactive).
As to `O=C(COC(=O)c1c2c(nc3ccccc13)/C(=C\c1cccs1)CCC2)Nc1ccccc1Cl`, the TR-FRET ratio was 1590 (inactive).
`CCn1c(=O)cc(SCC(=O)NCc2ccc3c(c2)OCO3)c2ccccc21`: the TR-FRET ratio was 2130 (active).
As to `CCN(C(=O)COc1cccnc1[N+](=O)[O-])C1CCS(=O)(=O)C1` (configuration not stated), the TR-FRET ratio is 1550 (inactive).
For `COC(=O)CSc1nccc(-c2cccs2)n1`, the TR-FRET ratio was 1880 (inactive).
Next, `Cc1cc(NC(C)C)n2c(nc3ccccc32)c1C#N`: 1630 (inactive).
The same measure for `COc1ccc(/C(O)=C2\C(=O)C(=O)N(Cc3ccco3)C2c2ccc(OC)cc2OC)cc1` (configuration not stated): 1620 (inactive); for `Cc1cccc2cc(CN(Cc3ccc4c(c3)OCO4)Cc3nnnn3C3CCCC3)c(=O)[nH]c12`: 2020 (active); for `CCOc1ncccc1C(=O)OCC(=O)NC1CC1`: 1600 (inactive).
As for `CCN(CC)S(=O)(=O)c1ccc(N(C)Cc2cccc(OC)c2OC)nc1`, the TR-FRET ratio is 1770 (inactive).
In the case of `Cc1cc(C)c2nc(N3CCCC3)c(C#N)cc2c1`, the TR-FRET ratio was 1740 (inactive).
For the compound `CNc1nccc(-c2ccc(Cl)cc2)c1C#N`, the TR-FRET ratio is 1580 (inactive).
As for `COc1cc2c(cc1O)C(SC)=NC(C)(C)C2`, the TR-FRET ratio was 1660 (inactive).
`O=C(Nc1cccc(O)c1)c1ccc(C(=O)c2ccccc2)o1`: the TR-FRET ratio is 1480 (inactive).
With `COC(=O)[C@@H]1CC[C@H](C)[C@@H](c2ccc(C)cc2)N1C(=O)c1ccc(/C=N/O[C@H](C)c2cn([C@@H]3COC[C@H]3O)nn2)cc1`, the TR-FRET ratio is 1550 (inactive).
For `Cc1cc2ccccc2n1CCC(=O)O`, the TR-FRET ratio is 1790 (inactive).
With `Cc1ccc2nc(-c3cccc(Br)c3)cc(C(=O)Nn3cnnc3)c2c1`, the TR-FRET ratio is 1400 (inactive).
Next, `Cc1cccc(OCc2nnc(SCC(=O)N3CCN(C(=O)c4ccco4)CC3)n2C)c1C`: 1760 (inactive); `CCOC(=O)C1CCN(C(=O)Cn2cc(C#N)c3ccccc32)CC1`: 1470 (inactive).
For the compound `C=CCn1c(-c2sc(-c3ccccc3)nc2C)n[nH]c1=S`, the TR-FRET ratio is 1590 (inactive).
Regarding `CC(Sc1nnnn1C)C(=O)NC(=O)NC1CCCCC1` (configuration not stated), the TR-FRET ratio was 1580 (inactive).
On to `Cc1ccc(S(=O)(=O)NC(C(=O)N2CCOCCOCCOCCOCC2)c2ccccc2)cc1` (configuration not stated), for which the TR-FRET ratio was 1360 (inactive).
For `Cc1cc(OCCN2CCCC2)cc(C(C)C)c1`, the TR-FRET ratio was 1530 (inactive).
As to `C/C(=N\OCC(=O)Nc1ccc(Br)cc1)c1cccs1`, the TR-FRET ratio is 1350 (inactive).
With `Cc1nnc(SCc2cccc(Cl)c2)n(N)c1=O`, the TR-FRET ratio was 1460 (inactive).
With `O=C(O)CC/C(=N\NC(=O)c1ccc(F)cc1)c1ccc(Br)cc1`, the TR-FRET ratio was 1580 (inactive).
With `CC(=O)c1ccc(-n2nnnc2SCC(=O)N2CCN(C(=O)c3ccco3)CC2)cc1`, the TR-FRET ratio was 1580 (inactive).
As to `CCCOc1ccc(NC(=O)C2OC3OC(C)(C)OC3C3OC(C)(C)OC23)cc1` (configuration not stated), the TR-FRET ratio was 1480 (inactive).
With `Cc1cc(C)nc(/N=C2\NC(=O)CC(C(=O)O)N2c2ccc(Cl)cc2Cl)n1` (configuration not stated), the TR-FRET ratio was 1590 (inactive).
For the compound `O=C(O)/C=C/c1ccc(OCCCF)cc1`, the TR-FRET ratio was 1530 (inactive).
The same measure for `O=C(COC(=O)c1c2c(nc3ccccc13)CCCC2)c1ccc(Br)s1`: 2060 (active).
The same measure for `CCOc1ccc(C(=O)Nc2cccc(-c3ccc4nncn4n3)c2)cc1`: 1400 (inactive); for `Cc1ccc(N2C(=O)C(NC(=O)c3c(F)cccc3F)(C(F)(F)F)C3=C2CC(C)(C)CC3=O)cc1` (configuration not stated): 1460 (inactive); for `COc1ccc(Cc2nnc(NC(=O)Cc3cccs3)s2)cc1`: 1330 (inactive).
`CC(=O)N1c2ccccc2N(Cc2ccc([N+](=O)[O-])cc2)C(=O)C1(C)C`: the TR-FRET ratio was 1510 (inactive).
Take `Cc1ccc(-c2cc(C(=O)NCc3cn(C)nc3C)c3cc(Br)ccc3n2)cc1`: the TR-FRET ratio is 2980 (active).
Next, `CCn1c(=O)cc(SCC(=O)NCCC2=CCCCC2)c2ccccc21`: 1870 (inactive); `CN(C)C(CNC(=O)c1cccc(C#N)c1)c1ccco1` (configuration not stated): 1390 (inactive); `CC(NC(=S)Nc1ccc(S(N)(=O)=O)cc1)c1ccc2c(c1)OCO2` (configuration not stated): 1640 (inactive).
Consider `Cc1cc(NC(=O)CSc2nnc(Nc3ccccc3F)s2)no1`, for which the TR-FRET ratio was 1500 (inactive).
In the case of `Cc1nc(-c2ccccc2)sc1-c1nc(-c2ccccc2)ncc1S(=O)(=O)c1ccccc1`, the TR-FRET ratio is 1980 (active).
The same measure for `CCOC(=O)c1ccc(NC(=O)c2cc(=O)[nH]c3ccccc23)cc1`: 1510 (inactive).
`CCOC(=O)c1c(NC(=O)CNC2CCCc3ccccc32)sc(C(N)=O)c1C` (configuration not stated): the TR-FRET ratio is 2030 (active).
In the case of `Cc1ccccc1-n1nc(C)c2c1N=C1C(Cl)=CC(Cl)=CN1C2c1ccc(C(=O)O)cc1` (configuration not stated), the TR-FRET ratio was 1440 (inactive).
Turning to `CCCOc1ccc(N/C=C/C(=O)C(C)(C)C)cc1`, the TR-FRET ratio was 1530 (inactive).
Regarding `Cc1ccc(C)c(Cn2cnc3c(oc4ccccc43)c2=O)c1`, the TR-FRET ratio was 1620 (inactive).
Consider `COc1cc2c(cc1OC)C(Nc1ccc(S(N)(=O)=O)cc1)=NC(C)(C)C2`, for which the TR-FRET ratio is 2460 (active).
The same measure for `CC(O)c1cccc(NC(=O)Cc2cccc3ccccc23)c1` (configuration not stated): 1490 (inactive); for `NC(=NC(=O)c1ccccc1)N1CCOCC1`: 1360 (inactive); for `COc1cc(/C=C/C(=O)OCC(=O)NC(=O)NCc2ccccc2)ccc1OCC#N`: 1430 (inactive).
Turning to `CCOC(=O)c1cc2sccc2n1Cc1ccc(C#N)cc1`, the TR-FRET ratio is 1400 (inactive).
Next, `Cc1cc(C)c2c(c1)cc(C)c1nnc(SCC(=O)Nc3cc(C)on3)n12`: 1970 (active); `Cc1ccccc1-c1n[nH]c(=S)n1C`: 1570 (inactive); `CC(C)NC(=O)CSc1ccccc1C(=O)NCc1ccc2c(c1)OCO2`: 1420 (inactive).
Consider `C/C(=N\N1CCN(Cc2ccc(C)cc2)CC1)c1ccco1`, for which the TR-FRET ratio was 1400 (inactive).
With `COc1ccc(C(=O)NC2CCN(C(=S)NCCc3ccccc3)CC2)cc1`, the TR-FRET ratio is 1560 (inactive).
In the case of `CCN(CC)C(=O)C(=O)Nc1cccc(Br)c1`, the TR-FRET ratio was 1590 (inactive).
Consider `O=C(Nc1ccc2oc(-c3ccccc3F)nc2c1)c1ccco1`, for which the TR-FRET ratio is 1310 (inactive).
Take `Cc1cc(OCC(=O)NC2CCN(C)CC2)ccc1[N+](=O)[O-]`: the TR-FRET ratio is 1540 (inactive).
